# Laboratory results taken from ChEMBL document CHEMBL4513216, “Probing the Open Global Health Chemical Diversity Library for Multistage-Active Starting Points for Next-Generation Antimalarials” (ACS Infect Dis, 2020).
# Among all 69,000 compounds or so, about 8,600 (12%) showed an effect of 50% or more. This is one part of a sample in which strong results are shown more often than they occur.
# System: Plasmodium berghei
# Assay: Screen against P. berghei liver stage (PbLuc), transformed with Luciferase, at 10uM
# Format: functional, HepG2
# Details: tested at 10 uM
row,SMILES,INHIBITION
1,Cc1noc(C)c1CN1CCC2(CC1)C(c1cnn(C)c1)CC(=O)N2C (configuration not stated),41.2%
2,Cc1nnc(N2C[C@H](OCc3cccnc3)[C@H]3OCCC[C@H]32)s1,47.9%
3,c1cnc(-c2noc(C3CN(Cc4ccsc4)C3)n2)cn1,28.3%
4,Cc1cnc(N2CCN3C[C@H](OCc4cccc(C)n4)C[C@H]3C2)nc1,42.3%
5,CCC1c2cccn2CCN1S(=O)(=O)N1CCOCC1 (configuration not stated),31.2%
6,CC(NC(=O)C1CC1)c1cc(O)nc(-c2cccnc2)n1 (configuration not stated),10.3035%
7,CC(C)N1CCC(CC(=O)NC[C@H]2CCc3ccccc3O2)CC1,7.4%
8,Cc1cc(C)n(-c2ccc(C(=O)NCC(CO)Cc3ccco3)cc2)n1 (configuration not stated),32.1%
9,COc1ncc(-c2nccn2-c2ccccc2CN2CCOCC2)cn1,32.3%
10,CCc1ocnc1C(=O)N1CCC2(CCCN(CC(C)(C)C)C2=O)C1 (configuration not stated),32.2%
11,CC(C)c1noc(CCNC(=O)N2CCC(O)(C(F)(F)F)C2)n1 (configuration not stated),36.5%
12,CCC(C)Sc1nncn1-c1ccc(OC)nc1 (configuration not stated),-30.5%
13,CC(C)CNC(=O)C1=NOC2(CCN(Cc3cccc(C#N)c3)C2)C1 (configuration not stated),20.6%
14,CN(Cc1ccccc1)CC(O)Cn1cnc2ccc(Br)cc2c1=O (configuration not stated),14.92%
15,CN(C)CCO[C@H]1C[C@@H](O)C12CCN(c1nccc3ccccc13)CC2,-3.58%
16,COc1ccccc1C(=O)Nc1ccc(OC2CCN(C)CC2)cc1,-25.6%
17,Cc1nnc(-c2cccc(N3CCC(NC4CCSC4)CC3)c2)s1 (configuration not stated),18.9%
18,CCc1nc(C2CCCN(C(=O)c3ccc(Cl)cc3)C2)no1 (configuration not stated),23.4%
19,CC1CCCN(CCNC(=O)c2ccn(-c3ccccc3)n2)C1 (configuration not stated),29.4%
20,O=C(c1ccncc1)N1CCCC(c2cc(C(F)F)n3ncnc3n2)C1 (configuration not stated),35.2%
21,CS(=O)(=O)N1CCCN(c2nccn3cnnc23)CC1,-39.2%
22,C1CCC(CNC2CCCN(Cc3noc(C4CC4)n3)C2)C1 (configuration not stated),7.43%
23,CC(C)N1CCN(C(=O)c2ccccc2NCc2cccnc2)CC1,-9.31%
24,Cc1ccnc(OC[C@@]23CCO[C@@H]2CCN(S(C)(=O)=O)C3)n1,57.1%
25,CCc1cnc(N)nc1N[C@@H](C)c1ncccc1C,3.96%
26,CCNC(=O)N(C)C(c1cccnc1)C(C)C (configuration not stated),63.5%

row,SMILES,INHIBITION
1,CN(C)CC1CN(Cc2ccc(-n3cccn3)cc2)CCO1 (configuration not stated),15.3%
2,CC(C)C(=O)N1CCCC(Cc2ccccn2)C1 (configuration not stated),25%
3,CCCS(=O)(=O)N1C[C@@H]2CN(Cc3ccoc3)CCO[C@@H]2C1,-58.9%
4,O=C(CCN1CCCC(CO)(CC2CC2)C1)NCc1cccc(Cl)c1 (configuration not stated),4.66%
5,CCn1cc(CCC(=O)NCc2csc(C3CC3)n2)c(C)n1,22.9%
6,COc1cc(-c2cc(OC)c(OC)c(OC)c2)ncn1,-7.79%
7,CS(=O)(=O)N1C[C@H]2CNC[C@@]2(C(=O)NCCCc2ccccc2)C1,73.5%
8,COc1cc(N2CCCC(c3nccn3Cc3ccncc3)C2)ncn1 (configuration not stated),54.7%
9,COCCc1noc(CN2CCCC2c2noc(C3CC3)n2)n1 (configuration not stated),-14.1%
10,O=C1[C@H]2CN(c3cnccn3)C[C@H]2CN1CC1CC1,51.2%
11,Cn1ncc2c(N3CCC3)nc(-c3ccncc3)nc21,-3.83%
12,CCCc1noc(-c2cn(CC(=O)N(CC)CC)nn2)n1,-51.7%
13,CC(Cn1cccn1)NC(=O)c1cc(C2CC2)nc2c1cnn2C (configuration not stated),-6.18%
14,c1cc(C2CN(C3CCCCC3)C2)n[nH]1,15.92%
15,CCc1cc(N[C@@H](CC(C)C)C(N)=O)n2nc(C)c(C)c2n1,47.7%
16,O=S1(=O)NC(=CSCc2ccccc2)Nc2ccccc21,38%
17,CN(Cc1ccco1)C(=O)C1=NN(C)C(=O)CC1,-14.3%
18,COCCN(Cc1ccc(F)cc1Cl)C(=O)c1ccccn1,52.4%
19,COc1cc(C)sc1C(=O)NCCC(=O)N(C)c1ccccc1,78.2%
20,COc1ccccc1OC1CCN(c2nc(N)nc3[nH]cnc23)CC1,-18.8%
21,CCCc1nc(CN2CCOC(Cn3cncn3)C2)cs1 (configuration not stated),5.9%
22,Cc1cccc(CN2CCC(c3csc4nccn34)CC2)n1,15.55%
23,CCOC(=O)N1CC(=O)N(Cc2ccc(OC)cc2)CC(O)C1 (configuration not stated),68.4%
24,CN1CCCN(C(=O)c2nc3sccn3c2-c2ncc[nH]2)CC1,-16%
25,COC1CCN(c2ccc(NC(=O)C3CC3)cc2C(F)(F)F)CC1,95.8%
26,C=Cc1ccc(CN2C(=O)C3(CCNCC3)Nc3ccccc32)cc1,87.8%

row,SMILES,INHIBITION
1,O=C(NCCc1cccs1)[C@H]1CO[C@H]2CCN(CC3CC3)C[C@H]2C1,17.7%
2,O=C(NC1CC1)C1CN(c2nc3ccccc3s2)CCN1 (configuration not stated),65.6%
3,CC(C(=O)NCc1ccc(N2CCCC2)nc1)S(C)(=O)=O (configuration not stated),45.7%
4,CN(CCc1ccccc1)Cc1cc(C(=O)N2CCN(C)C(=O)C2)no1,-13.2%
5,CC(C)(C)c1cn2c(n1)C(CNCc1ccccn1)CCC2 (configuration not stated),56.5%
6,COc1ccccc1C1CCN(C(=O)CN2C(=O)OC(C)(C)C2=O)CC1,-140%
7,O=C(NCC1(N2CCOCC2)CCSC1)Nc1ccccn1 (configuration not stated),18.6%
8,CNCC[C@H]1CC(C)(C)Oc2ccc(OCC3CC3)cc21,42.6%
9,OCCCc1nncn1-c1cccc(C(F)(F)F)c1,33.4%
10,O=C(CC1CNCCO1)N1CCC(c2cc(N3CCCC3)ncn2)CC1 (configuration not stated),-23.2%
11,Cn1cnc2c1CCN(CCS(=O)(=O)c1ccc(Cl)cc1)C2,52.3%
12,CCN(Cc1nc(COC)no1)C(=O)CCNC(=O)c1ccccc1F,58.1%
13,CN(Cc1nccn1C)C(=O)c1cccc(CCC(C)(C)O)c1,39.4%
14,CC(C)c1nccn1C1CCCN(C(=O)c2nccnc2N)C1 (configuration not stated),41.5%
15,Cc1noc(C(C)C)c1C(=O)NCc1cccc(N(C)C)c1,6.14%
16,COc1ccc(C(=O)N2CCCC3(CCCC(=O)N3C)C2)cc1 (configuration not stated),24.8%
17,O=C(CCn1ncc2c(Cl)cccc21)NCCCO,49.9%
18,Cc1cc(C(=O)NCc2ccc(F)cc2)nc(C2CCCN2C)n1 (configuration not stated),-3.31%
19,CC(C)c1nccn1C(C)C(=O)N1CCN(c2cnccn2)CC1 (configuration not stated),-6.28%
20,Cc1cc(CN(C)C2CCCN(Cc3noc(C4CC4)n3)C2)no1 (configuration not stated),53.8%
21,CCn1ccnc1CN1CCCC(CO)(Cc2cccc(OC)c2)C1 (configuration not stated),23.7%
22,Cc1cccc(-c2nc(CNC3CCc4nc(C)nn4C3)no2)c1 (configuration not stated),19.6%
23,CN(Cc1cc(Cl)ccc1Cl)Cc1ncnn1C,15.9%
24,Cc1nn(C)c2nc(N3CCCCC3c3cccnc3)sc12 (configuration not stated),33.1%
25,COCCC(=O)N1CCC(c2nc(O)cc(-c3ccncc3)n2)C1 (configuration not stated),-0.902%
26,Cc1ccc(C(=O)N(Cc2cccc(F)c2)C2CC2)c(=O)[nH]1,-30.7%

row,SMILES,INHIBITION
1,O=C(c1cccnc1)N1CCC2(CC1)CCN(Cc1ccccn1)C2=O,-20.1%
2,CS(=O)(=O)N1CCC[C@]2(C[C@@H](Oc3ncccc3F)CO2)C1,26.2%
3,CCc1ccc(C(C)NC(=O)c2ccc(CS(C)(=O)=O)o2)cc1 (configuration not stated),50.8%
4,CN(Cc1n[nH]c2c1CCCC2)c1nc(C2CC2)nc2c1CCNCC2,62.8%
5,Cc1cccc(C(=O)N2C[C@@H]3CCN(C(C)C)C[C@@H]3C2)c1,-38.1%
6,COc1ccccc1C1(CNc2nnc(C)c(C)c2C#N)CCCC1,97.1%
7,Cc1nc(CO[C@@H]2CN(Cc3ccco3)[C@@H]3COC[C@@H]32)cs1,18.2%
8,COc1ccc(F)cc1C(=O)N1CCn2c(nnc2C(F)(F)F)C1,6.33%
9,COc1ccc(-c2nccc(C3CCCN3C)n2)cc1 (configuration not stated),16.5%
10,CCC(C)C(=O)NCc1cccc(N2CCCCC2=O)c1 (configuration not stated),11.6%
11,O=C(NCCOc1ncc(Cl)cc1Cl)c1ccoc1,24.6%
12,CC(C)CCN1CCC2(CNS(=O)(=O)c3cccnc3O2)C1 (configuration not stated),67.3%
13,COc1ccc2c(ccn2CCN)c1,34.7%
14,CCC1(C(=O)O)CCCN(C(=O)c2ccc(N3CCN(C)CC3)cc2)C1 (configuration not stated),33.7%
15,Cc1cc(C)cc(N2CC(c3nnc(N)s3)CC2=O)c1 (configuration not stated),-11.4%
16,Cc1noc([C@@]23CCO[C@@H]2CCN(CC2CCOCC2)C3)n1,17.3%
17,CC1CC2(CCN(C(=O)c3c[nH]cn3)CC2)c2ccccc21 (configuration not stated),5.68%
18,CC(C)(C)c1ccc(C2(C(=O)NCCS(N)(=O)=O)CC2)cc1,68.5%
19,CC(C)n1nnc(CC(=O)NCC2(c3cccc(F)c3)CCCC2)n1,26.7%
20,c1cc2nc(C3CCNCC3)nn2cc1NC1CCC1,40.3%
21,CCN(C)C(C(=O)Nc1ccc2c(c1)CCC(=O)N2)c1ccccc1 (configuration not stated),36.3%
22,CCc1nc(CN(C)CC(=O)NC(C)C)cs1,14.8%
23,CCN1C[C@@H]2[C@@H](OC)CCN(S(=O)(=O)c3cccnc3)[C@@H]2C1,26.4%
24,CN(Cc1cccnc1)C[C@H]1OC[C@@H]2CCN(c3ncccn3)C[C@@H]21,14%
